According to PubChem BioAssay (Tox21):
Results filed as inconclusive are left out. Active and inactive are the calls of the source. Calls come from the whole dose curve; as a rule, active = well fitted curve in the direction sought with a large enough effect in the repeat runs; inconclusive = weak or mixed curves; inactive = no such curve, though single readings can be large; an effect the other way counts as inactive or inconclusive.

Legend:
[1] = qHTS RealTime-Glo MT Cell Viability Assay in HepG2 cells - 40 hour (AID 1224870); note: nearly all actives have a fitted effect of over 50% in size
How it was run: (§1)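 HepG2 cells mixed with RealTime-Glo MT reagents (NanoLuc plus cell-permeant prosubstrate) were seeded at 600 cells/well, incubated 5 h at 37 C/5% CO2, then pinned with compounds in DMSO; nonlytic luminescence tracked viability during 40 h treatment.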

[2] = A CellTox Green Cytotoxicity Assay to monitor cytotoxicity in HEK293 cells - 40 hour (AID 1224871); note: nearly all actives have a fitted effect of over 45% in size
How it was run: (§2)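 Real-time, in one plate: 600 HEK293 cells/well with dead-cell DNA dye, pinned compound after 5 h, 37 C incubation over 40 h; viable cells give no appreciable fluorescence.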

[3] = qHTS RealTime-Glo MT Cell Viability Assay in HEK293 cells - 16 hour (AID 1224872); note: top concentration of the series differs between compounds; nearly all actives have a fitted effect of over 50% in size
How it was run: (§3)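 Homogeneous bioluminescent viability format in HEK293 cells (600 cells/well). Following 5 h at 37 C/5% CO2, 23 nL compound was pintooled; the signal was measured repeatedly during 40 h incubation.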

[4] = qHTS RealTime-Glo MT Cell Viability Assay in HepG2 cells - 8 hour (AID 1224873); note: nearly all actives have a fitted effect of over 55% in size
How it was run: as §1

[5] = A CellTox Green Cytotoxicity Assay to monitor cytotoxicity in HEK293 cells - 24 hour (AID 1224875); note: series mostly up to about 77 µM; nearly all actives have a fitted effect of over 45% in size
How it was run: as §2

[6] = A CellTox Green Cytotoxicity Assay to monitor cytotoxicity in HepG2 cells - 16 hour (AID 1224876); note: nearly all actives have a fitted effect of over 45% in size
How it was run: (§4)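 Cytotoxicity was tracked as dead-cell DNA fluorescence in HepG2 cells treated with test compounds at 37 C; each time-point value comes from one kinetic series spanning 0, 8, 16, 24, 32 and 40 h.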

[7] = qHTS RealTime-Glo MT Cell Viability Assay in HepG2 cells - 32 hour (AID 1224877); note: nearly all actives have a fitted effect of over 55% in size
How it was run: (§5)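 Cell number in HepG2 cultures estimated from NanoLuc luminescence generated by metabolic reduction of a prosubstrate by living cells. The homogeneous, nonlytic format allowed repeated reads at 0, 8, 16, 24, 32 and 40 h of compound exposure.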

[8] = A CellTox Green Cytotoxicity Assay to monitor cytotoxicity in HepG2 cells - 24 hour (AID 1224878); note: nearly all actives have a fitted effect of over 45% in size
How it was run: as §4

[9] = A CellTox Green Cytotoxicity Assay to monitor cytotoxicity in HepG2 cells - 40 hour (AID 1224879); note: nearly all actives have a fitted effect of over 40% in size
How it was run: as §4

[10] = qHTS RealTime-Glo MT Cell Viability Assay in HEK293 cells - 0 hour (AID 1224880)
How it was run: (§6)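 Kinetic, non-lysing viability readout. Seed HEK293 (600/well) with reagent, incubate 5 h at 37 C/5% CO2, pin 23 nL compound in DMSO, incubate at 37 C, read luminescence at 0, 8, 16, 24, 32, 40 h.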

[11] = A CellTox Green Cytotoxicity Assay to monitor cytotoxicity in HEK293 cells - 32 hour (AID 1224881); note: nearly all actives have a fitted effect of over 40% in size
How it was run: as §2

[12] = A CellTox Green Cytotoxicity Assay to monitor cytotoxicity in HepG2 cells - 0 hour (AID 1224882); note: nearly all actives have a fitted effect of over 35% in size
How it was run: as §4

[13] = A CellTox Green Cytotoxicity Assay to monitor cytotoxicity in HepG2 cells - 32 hour (AID 1224883); note: nearly all actives have a fitted effect of over 50% in size
How it was run: as §4

[14] = A CellTox Green Cytotoxicity Assay to monitor cytotoxicity in HEK293 cells - 8 hour (AID 1224884); note: nearly all actives have a fitted effect of over 35% in size
How it was run: as §2

[15] = qHTS RealTime-Glo MT Cell Viability Assay in HepG2 cells - 16 hour (AID 1224885); note: nearly all actives have a fitted effect of over 50% in size
How it was run: as §5

[16] = qHTS RealTime-Glo MT Cell Viability Assay in HEK293 cells - 24 hour (AID 1224886)
How it was run: as §3

[17] = qHTS RealTime-Glo MT Cell Viability Assay in HEK293 cells - 8 hour (AID 1224887)
How it was run: as §6

[18] = A CellTox Green Cytotoxicity Assay to monitor cytotoxicity in HEK293 cells - 16 hour (AID 1224888); note: nearly all actives have a fitted effect of over 35% in size
How it was run: as §2

[19] = qHTS RealTime-Glo MT Cell Viability Assay in HepG2 cells - 0 hour (AID 1224889); note: nearly all actives have a fitted effect of over 50% in size
How it was run: as §5

[20] = qHTS RealTime-Glo MT Cell Viability Assay in HEK293 cells - 40 hour (AID 1224874); details: RealTime-Glo luminescence; max response: active compounds read low; note: nearly all actives have a fitted effect of over 50% in size
How it was run: as §6
% is set by controls: 0 for no effect and ±100 for the full control effect.

CC(C)CCCC(C)N (stereo not given)
inactive: Potency [1] | Potency [2] | Potency [3] | Potency [4] | Potency [5] | Potency [6] | Potency [7] | Potency [8] | Potency [9] | Potency [10] | Potency [11] | Potency [12] | Potency [13] | Potency [14] | Potency [15] | Potency [16] | Potency [17] | Potency [18] | Potency [19]

C1CN(CCOCCN2CCOCC2)CCO1
inactive: Potency [1] | Potency [2] | Potency [3] | Potency [4] | Potency [5] | Potency [6] | Potency [7] | Potency [8] | Potency [9] | Potency [10] | Potency [11] | Potency [12] | Potency [13] | Potency [14] | Potency [15] | Potency [17] | Potency [18] | Potency [19]

C=C(C)CS(=O)(=O)O
inactive: Potency [1] | Potency [2] | Potency [3] | Potency [4] | Potency [5] | Potency [6] | Potency [7] | Potency [8] | Potency [9] | Potency [10] | Potency [11] | Potency [12] | Potency [13] | Potency [14] | Potency [15] | Potency [16] | Potency [17] | Potency [18] | Potency [19]

C=C1CC[C@H]2C[C@@H]1C2(C)C
inactive: Potency [1] | Potency [2] | Potency [3] | Potency [4] | Potency [5] | Potency [6] | Potency [7] | Potency [9] | Potency [10] | Potency [11] | Potency [12] | Potency [13] | Potency [14] | Potency [16] | Potency [17] | Potency [18] | Potency [19]

CC(=O)c1ccccc1O
inactive: Potency [1] | Potency [2] | Potency [3] | max response [20] 9.04% | Potency [5] | Potency [6] | Potency [7] | Potency [8] | Potency [9] | Potency [10] | Potency [11] | Potency [12] | Potency [13] | Potency [14] | Potency [15] | Potency [16] | Potency [17] | Potency [18] | Potency [19]

CC(C)OC(=O)c1ccccc1
inactive: Potency [1] | Potency [2] | Potency [3] | max response [20] 0.492% | Potency [5] | Potency [6] | Potency [7] | Potency [8] | Potency [9] | Potency [10] | Potency [11] | Potency [12] | Potency [13] | Potency [14] | Potency [15] | Potency [16] | Potency [17] | Potency [18] | Potency [19]

NC(=O)COCCN1CCN(C(c2ccccc2)c2ccc(Cl)cc2)CC1 (stereo not given)
inactive: Potency [1] | Potency [2] | Potency [3] | max response [20] 4.08% | Potency [5] | Potency [6] | Potency [7] | Potency [8] | Potency [9] | Potency [10] | Potency [12] | Potency [13] | Potency [14] | Potency [16] | Potency [17] | Potency [18] | Potency [19]

COc1nc(N)nc2c1ncn2[C@@H]1O[C@H](CO)[C@@H](O)[C@@H]1O
inactive: Potency [1] | Potency [2] | Potency [3] | max response [20] 14.1% | Potency [5] | Potency [6] | Potency [7] | Potency [8] | Potency [9] | Potency [10] | Potency [11] | Potency [12] | Potency [13] | Potency [14] | Potency [15] | Potency [16] | Potency [17] | Potency [18] | Potency [19]

CCC(C)S (stereo not given)
inactive: activity change, negative = cytotoxic [1] 2.53% [at 2.72 µM] | cytotoxicity increase [2] -0.869% [at 2.72 µM] | activity change, negative = cytotoxicity [3] 0.797% [at 2.72 µM] | max response [20] 2.1% | activity change [5] 2.02% [at 2.72 µM, active compounds read high] | cytotoxicity increase [6] 0.507% [at 2.72 µM] | activity change, negative = cytotoxic [7] -0.778% [at 2.72 µM] | cytotoxicity [8] 1.18% [at 2.72 µM] | cytotoxicity increase [9] -0.0934% [at 2.72 µM] | activity change, negative = cytotoxicity [10] 2.99% [at 2.72 µM] | cytotoxicity increase [11] 1.61% [at 2.72 µM] | cytotoxicity [12] -2.37% [at 2.72 µM] | cytotoxicity increase [13] 1.17% [at 2.72 µM] | cytotoxicity increase [14] 0.141% [at 2.72 µM] | activity change, negative = cytotoxic [15] -0.5% [at 2.72 µM] | activity change, negative = cytotoxicity [17] 2.1% [at 2.72 µM] | activity change [18] 1.7% [at 2.72 µM, active compounds read high] | activity change, negative = cytotoxicity [19] 5.41% [at 2.72 µM]

CCS(=O)(=O)c1ccc(OC)c(C(=O)OC)c1
inactive: Potency [1] | Potency [2] | Potency [3] | Potency [4] | Potency [6] | Potency [7] | Potency [8] | Potency [9] | Potency [10] | Potency [11] | Potency [12] | Potency [13] | Potency [14] | Potency [15] | Potency [16] | Potency [17] | Potency [18] | Potency [19]

NS(=O)(=O)c1cc2c(cc1Cl)NC(C1CC3C=CC1C3)NS2(=O)=O (stereo not given)
inactive: Potency [1] | Potency [2] | Potency [3] | max response [20] 11.9% | Potency [5] | Potency [6] | Potency [7] | Potency [8] | Potency [9] | Potency [10] | Potency [11] | Potency [12] | Potency [13] | Potency [14] | Potency [15] | Potency [18] | Potency [19]
